Calls of active or inactive are those of the source. The calls were made as follows, unless noted: active = hit-call score of the fitted dose curve at least 0.9, where 1 is the maximum; inactive = score below 0.9.
Tests used:
[1] = read-out: Protein phosphatase 2A (PPP2R4), PTPA (gene 5524); test: LTEA_HepaRG_PPP2R4: Life Technologies and Expression Analysis (LTEA) Assay for Protein phosphatase 2A (PPP2R4) using HepaRG (AID 2283522); details: mRNA level, 48 h; actives raise or lower the signal
Outline: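 Gene-expression endpoint in HepaRG hepatic cells: 48 h treatment across eight half-log concentrations up to 100 uM in 0.5% DMSO. PPP2R4 mRNA by qRT-PCR, normalized to three endogenous control genes.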

[2] = read-out: Phosphatase and tensin (PTEN), PTEN (gene 5728); test: LTEA_HepaRG_PTEN: Life Technologies and Expression Analysis (LTEA) Assay for Phosphatase and tensin (PTEN) using HepaRG (AID 2283523); details: mRNA level, 48 h; actives raise or lower the signal
Outline: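 Differentiated human HepaRG cells, plated 48 h then switched to serum-free induction medium, were exposed in duplicate for 48 h to eight half-log concentrations up to 100 uM in 0.5% DMSO. PTEN mRNA measured by TaqMan qRT-PCR, normalized to ACTB/GAPDH/POLR2A, bidirectional fit versus DMSO.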

[3] = read-out: solute carrier (SLC22A1), SLC22A1 (gene 6580); test: LTEA_HepaRG_SLC22A1: Life Technologies and Expression Analysis (LTEA) Assay for solute carrier (SLC22A1) using HepaRG (AID 2283524); details: mRNA level, 48 h; actives raise or lower the signal
Outline: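 Human HepaRG cells were plated 48 h, switched to serum-free induction medium, then exposed in duplicate for 48 h to 8-point half-log series from 100 uM in 0.5% DMSO. SLC22A1 mRNA measured by qRT-PCR, normalized to ACTB/GAPDH/POLR2A, fitted bidirectionally versus DMSO.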

[4] = read-out: Pyruvate Dehydrogenase Kinase 4 (PDK4), PDK4 (gene 5166); test: LTEA_HepaRG_PDK4: Life Technologies and Expression Analysis (LTEA) Assay for Pyruvate Dehydrogenase Kinase 4 (PDK4) using HepaRG (AID 2283525); details: mRNA level, 48 h; actives raise or lower the signal
Outline: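 Differentiated human HepaRG cells, pre-cultured 48 h, were exposed in duplicate for 48 h in serum-free induction medium to eight half-log concentrations up to 100 uM in 0.5% DMSO. PDK4 mRNA was quantified by qRT-PCR, normalized to ACTB, GAPDH and POLR2A, bidirectional fitting versus DMSO.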

[5] = read-out: NAD(P)H dehydrogenase [quinone] 1 (NQO1), NQO1 (gene 1728); test: LTEA_HepaRG_NQO1: Life Technologies and Expression Analysis (LTEA) Assay for NAD(P)H dehydrogenase [quinone] 1 (NQO1) using HepaRG (AID 2283526); details: mRNA level, 48 h; actives raise or lower the signal
Outline: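 Human HepaRG hepatic cells received chemicals for 48 h in serum-free induction medium with 0.5% DMSO, up to 100 uM. Expression was assessed by TaqMan qRT-PCR against housekeeping controls and fitted bidirectionally against DMSO.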

[6] = read-out: Nuclear factor erythroid 2-related factor 2 (Homo sapiens) (UniProt Q16236); test: LTEA_HepaRG_NFE2L2: Life Technologies and Expression Analysis (LTEA) Assay for Nuclear factor erythroid 2-related factor 2 (NFE2L2) Transcription Factor using HepaRG (AID 2283527); details: mRNA level, 48 h; actives raise or lower the signal
Outline: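 Differentiated human HepaRG cells in serum-free induction medium were exposed for 48 h to eight concentrations (top 100 uM, half-log dilutions, 0.5% DMSO), in duplicate. NFE2L2 mRNA was quantified by TaqMan qRT-PCR, normalized to ACTB, GAPDH and POLR2A, with bidirectional fitting versus DMSO.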

[7] = read-out: succinate dehydrogenase complex iron sulfur subunit B (SDHB), SDHB (gene 6390); test: LTEA_HepaRG_SDHB: Life Technologies and Expression Analysis (LTEA) Assay for succinate dehydrogenase complex iron sulfur subunit B (SDHB) using HepaRG (AID 2283528); details: mRNA level, 48 h; actives raise or lower the signal
Outline: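 HepaRG cells (~100,000/well, plated 48 h) exposed in duplicate for 48 h in serum-free induction medium to 8-point half-log series from 100 uM in 0.5% DMSO; mRNA by qRT-PCR normalised to ACTB, GAPDH, POLR2A; bidirectional fit versus DMSO.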

[8] = read-out: Signal transducer and activator of transcription 3 (Homo sapiens) (UniProt P40763); test: LTEA_HepaRG_STAT3: Life Technologies and Expression Analysis (LTEA) Assay for Signal transducer and activator of transcription (STAT3) using HepaRG (AID 2283529); details: mRNA level, 48 h; actives raise or lower the signal
Outline: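 Differentiated human HepaRG cells in serum-free induction medium were exposed in duplicate for 48 h to eight half-log concentrations up to 100 uM in 0.5% DMSO. STAT3 mRNA was quantified by TaqMan qRT-PCR, normalized to ACTB, GAPDH and POLR2A, and fitted bidirectionally against DMSO.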

[9] = read-out: solute carrier (SLCO1B1), SLCO1B1 (gene 10599); test: LTEA_HepaRG_SLCO1B1: Life Technologies and Expression Analysis (LTEA) Assay for solute carrier (SLCO1B1) using HepaRG (AID 2283530); details: mRNA level, 48 h; actives raise or lower the signal
Outline: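 Human HepaRG cultures treated for 48 h with an eight-concentration half-log series topping at 100 uM; SLCO1B1 measured by qRT-PCR and fitted bidirectionally relative to DMSO.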

[10] = read-out: sulfotransferase 2A1 (SULT2A1), SULT2A1 (gene 6822); test: LTEA_HepaRG_SULT2A1: Life Technologies and Expression Analysis (LTEA) Assay for sulfotransferase 2A1 (SULT2A1) using HepaRG (AID 2283531); details: mRNA level, 48 h; actives raise or lower the signal
Outline: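 Gene-expression endpoint in a human liver cell line: SULT2A1 mRNA change after 48 h chemical treatment, curves fitted in both directions relative to 0.5% DMSO vehicle. Concentrations spanned eight half-log steps from 100 uM.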

[11] = read-out: Transforming Growth Factor (TGFA), TGFA (gene 7039); test: LTEA_HepaRG_TGFA: Life Technologies and Expression Analysis (LTEA) Assay for Transforming Growth Factor (TGFA) using HepaRG (AID 2283532); details: mRNA level, 48 h; actives raise or lower the signal
Outline: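 Differentiated human HepaRG cells, plated 48 h then switched to serum-free induction medium, were exposed in duplicate for 48 h to 8-point half-log series from 100 uM in 0.5% DMSO. TGFA mRNA measured by qRT-PCR, normalized to ACTB/GAPDH/POLR2A, bidirectional fit versus DMSO.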

[12] = read-out: Transforming Growth Factor (TGFB1), TGFB1 (gene 7040); test: LTEA_HepaRG_TGFB1: Life Technologies and Expression Analysis (LTEA) Assay for Transforming Growth Factor (TGFB1) Transporter using HepaRG (AID 2283533); details: mRNA level, 48 h; actives raise or lower the signal
Outline: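 Eight-point concentration-response (max 100 uM, half-log) in HepaRG under serum-free induction conditions, 48 h. TGFB1 mRNA by qRT-PCR, housekeeping-normalized.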

[13] = read-out: TIMP1, TIMP1 (gene 7076); test: LTEA_HepaRG_TIMP1: Life Technologies and Expression Analysis (LTEA) Assay for TIMP1 using HepaRG (AID 2283534); details: mRNA level, 48 h; actives raise or lower the signal
Outline: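 TIMP1 induction or repression in HepaRG cells after 48 h chemical exposure (eight concentrations, highest 100 uM), assessed by normalized qRT-PCR with bidirectional fitting to DMSO controls.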

[14] = read-out: Tumor necrosis factor receptor 1 (TNFRSF1A), TNFRSF1A (gene 7132); test: LTEA_HepaRG_TNFRSF1A: Life Technologies and Expression Analysis (LTEA) Assay for Tumor necrosis factor receptor 1 (TNFRSF1A) using HepaRG (AID 2283535); details: mRNA level, 48 h; actives raise or lower the signal
Outline: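 Assay uses 48 h chemical treatment of differentiated HepaRG monolayers, tested in duplicate at eight concentrations from 100 uM downward in 0.5% DMSO. mRNA is normalized to ACTB, GAPDH and POLR2A, with induction or suppression fitted relative to vehicle.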

[15] = read-out: Thyroid Hormone Responsive (THRSP), THRSP (gene 7069); test: LTEA_HepaRG_THRSP: Life Technologies and Expression Analysis (LTEA) Assay for Thyroid Hormone Responsive (THRSP) using HepaRG (AID 2283536); details: mRNA level, 48 h; actives raise or lower the signal
Outline: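 Differentiated human HepaRG cells were exposed in duplicate for 48 h in serum-free induction medium to eight concentrations (top 100 uM, half-log steps, 0.5% DMSO). Expression was quantified by TaqMan qRT-PCR, normalized to ACTB, GAPDH and POLR2A, with bidirectional fitting against DMSO.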

[16] = read-out: UDP glucuronosyltransferase (UGT1A1), UGT1A1 (gene 54658); test: LTEA_HepaRG_UGT1A1: Life Technologies and Expression Analysis (LTEA) Assay for UDP glucuronosyltransferase (UGT1A1) using HepaRG (AID 2283538); details: mRNA level, 48 h; actives raise or lower the signal
Outline: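 Human liver HepaRG cultures receive test chemical for 48 h, up to 100 uM in 0.5% DMSO, with phenobarbital induction controls. UGT1A1 mRNA is measured by qRT-PCR and normalized to ACTB, GAPDH and POLR2A.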

[17] = read-out: UDP glucuronosyltransferase (UGT1A6), UGT1A6 (gene 54578); test: LTEA_HepaRG_UGT1A6: Life Technologies and Expression Analysis (LTEA) Assay for UDP glucuronosyltransferase (UGT1A6) using HepaRG (AID 2283539); details: mRNA level, 48 h; actives raise or lower the signal
Outline: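 Measures mRNA change in HepaRG hepatic cells exposed 48 h to chemicals (eight-point, maximum 100 uM, 0.5% DMSO vehicle) in serum-free induction medium. Expression normalized to endogenous controls; DMSO served as negative control and baseline.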

[18] = read-out: X-box binding protein 1 (XBP1), XBP1 (gene 7494); test: LTEA_HepaRG_XBP1: Life Technologies and Expression Analysis (LTEA) Assay for X-box binding protein 1 (XBP1) using HepaRG (AID 2283540); details: mRNA level, 48 h; actives raise or lower the signal
Outline: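 Eight concentrations (half-log, highest 100 uM, 0.5% DMSO) tested in duplicate on HepaRG cells over 48 h in serum-free induction medium; qRT-PCR of XBP1 normalised to ACTB, GAPDH, POLR2A.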

[19] = LTEA_HepaRG_LDH_cytotoxicity: Cytotoxicity Assessment in the Life Technologies and Expression Analysis (LTEA) Assay (AID 2283563; active = hit-call score of the fitted dose curve at least 0.9, where 1 is the maximum;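 also: LDH activity released into spent culture medium as a marker of cell death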)
Outline: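 Spent-medium LDH after 48 h chemical exposure of HepaRG cells in serum-free induction medium; eight concentrations, half-log dilutions from 100 uM, duplicate wells, fitted upward relative to 0.5% DMSO.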

Measured: AC50

Sequence of Nuclear factor erythroid 2-related factor 2 (Homo sapiens) (Q16236 whole entry, looked up): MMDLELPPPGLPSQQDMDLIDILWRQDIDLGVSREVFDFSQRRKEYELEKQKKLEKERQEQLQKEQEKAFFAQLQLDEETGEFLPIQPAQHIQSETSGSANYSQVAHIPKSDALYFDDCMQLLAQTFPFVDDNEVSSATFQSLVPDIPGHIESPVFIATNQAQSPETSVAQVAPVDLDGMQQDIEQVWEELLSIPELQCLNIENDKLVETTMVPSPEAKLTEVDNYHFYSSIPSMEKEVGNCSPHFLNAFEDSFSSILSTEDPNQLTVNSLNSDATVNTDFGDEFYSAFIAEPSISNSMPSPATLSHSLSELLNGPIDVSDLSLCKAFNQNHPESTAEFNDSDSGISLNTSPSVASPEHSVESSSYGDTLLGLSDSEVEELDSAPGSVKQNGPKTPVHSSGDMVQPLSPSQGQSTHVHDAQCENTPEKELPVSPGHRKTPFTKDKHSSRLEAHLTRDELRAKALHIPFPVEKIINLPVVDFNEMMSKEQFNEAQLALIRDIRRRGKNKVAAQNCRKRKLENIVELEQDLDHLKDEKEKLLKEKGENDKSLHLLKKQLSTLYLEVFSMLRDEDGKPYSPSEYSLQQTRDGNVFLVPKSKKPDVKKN
Sequence of Signal transducer and activator of transcription 3 (Homo sapiens) (P40763 whole entry, looked up): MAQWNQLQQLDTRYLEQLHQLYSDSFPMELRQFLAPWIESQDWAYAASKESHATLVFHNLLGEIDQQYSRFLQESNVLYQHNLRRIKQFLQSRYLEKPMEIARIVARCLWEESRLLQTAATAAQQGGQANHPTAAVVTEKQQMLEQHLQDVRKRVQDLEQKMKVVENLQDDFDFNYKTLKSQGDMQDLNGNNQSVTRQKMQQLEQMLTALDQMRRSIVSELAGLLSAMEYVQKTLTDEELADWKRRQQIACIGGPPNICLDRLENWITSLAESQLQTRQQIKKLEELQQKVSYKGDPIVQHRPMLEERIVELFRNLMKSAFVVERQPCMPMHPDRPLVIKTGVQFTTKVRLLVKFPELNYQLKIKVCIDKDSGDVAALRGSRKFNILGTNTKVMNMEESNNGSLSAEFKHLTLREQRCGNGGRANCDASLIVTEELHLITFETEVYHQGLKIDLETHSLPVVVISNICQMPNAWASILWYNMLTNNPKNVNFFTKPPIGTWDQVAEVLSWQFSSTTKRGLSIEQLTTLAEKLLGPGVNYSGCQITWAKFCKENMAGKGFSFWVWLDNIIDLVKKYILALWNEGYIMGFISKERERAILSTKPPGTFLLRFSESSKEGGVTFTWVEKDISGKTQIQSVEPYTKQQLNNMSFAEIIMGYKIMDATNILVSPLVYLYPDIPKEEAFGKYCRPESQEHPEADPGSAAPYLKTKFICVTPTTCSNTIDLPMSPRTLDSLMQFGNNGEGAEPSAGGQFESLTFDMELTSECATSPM

CCCCNC(=O)OCC#CI
active: [9] 50 µM | [10] 50 µM | [15] 50 µM | [16] 24.9 µM | [18] 50 µM
inactive: [1] | [2] | [3] | [4] | [5] | [6] | [7] | [8] | [11] | [12] | [13] | [14] | [17]

N#CC(CCc1ccc(Cl)cc1)(Cn1cncn1)c1ccccc1 (stereo not given)
active: [3] 71.5 µM | [6] 72.4 µM | [9] 83.6 µM | [10] 77.2 µM | [11] 77 µM | [12] 66.7 µM | [15] 90.7 µM | [16] 74.9 µM | [17] 81.9 µM | [18] 80.3 µM
inactive: [1] | [2] | [4] | [5] | [7] | [8] | [13] | [14]

N#Cc1cc(Br)c(O)c(Br)c1
inactive: [11]
active: [1] 10.7 µM | [2] 26.1 µM | [3] 16.2 µM | [4] 9.64 µM | [5] 11.9 µM | [6] 10.3 µM | [7] 7.28 µM | [8] 3.27 µM | [9] 17.8 µM | [10] 25.7 µM | [12] 14.2 µM | [13] 10.2 µM | [14] 16.9 µM | [15] 22.6 µM | [16] 17 µM | [17] 23.5 µM | [18] 10.5 µM | [19] 66.8 µM

From PubChem BioAssay (EPA / NIEHS)
